Reference: article PMC11006913
Substitutions are numbered along the chain they refer to.

How the values were obtained:
Assay in all cases: PBM; 200 nM protein, PBS
Conditions in all cases: dsDNA, one strand shown
[1] = molecular target: T1, SIX6 (Homo sapiens, UniProt O95475 114-200, L167I)
T1 sequence: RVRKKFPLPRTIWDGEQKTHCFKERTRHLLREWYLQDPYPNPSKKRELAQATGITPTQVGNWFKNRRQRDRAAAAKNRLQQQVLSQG

[2] = molecular target: T2, SIX6 (Homo sapiens, UniProt O95475 114-200, L143V)
T2 sequence: T1 sequence with L30V, I54L

[3] = molecular target: T3, SIX6 (Homo sapiens, UniProt O95475 114-200, H141N)
T3 sequence: T1 sequence with H28N, I54L

[4] = molecular target: T4, SIX6 (Homo sapiens, UniProt O95475 114-200, T165P)
T4 sequence: T1 sequence with T52P, I54L

[5] = molecular target: T5, SIX6 (Homo sapiens, UniProt O95475 114-200, L167M)
T5 sequence: T1 sequence with I54M

[6] = molecular target: T6, SIX6 (Homo sapiens, UniProt O95475 114-200, L143M)
T6 sequence: T1 sequence with L30M, I54L

[7] = molecular target: T7, SIX6 (Homo sapiens, UniProt O95475 114-200, L143I)
T7 sequence: T1 sequence with L30I, I54L

[8] = molecular target: T8, SIX6 (Homo sapiens, UniProt O95475 114-200, T165G)
T8 sequence: T1 sequence with T52G, I54L

[9] = molecular target: T9, SIX6 (Homo sapiens, UniProt O95475 114-200, T139Q)
T9 sequence: T1 sequence with T26Q, I54L

[10] = molecular target: T10, SIX6 (Homo sapiens, UniProt O95475 114-200, T165A)
T10 sequence: T1 sequence with T52A, I54L

[11] = molecular target: T11, SIX6 (Homo sapiens, UniProt O95475 114-200, L167V)
T11 sequence: T1 sequence with I54V

[12] = molecular target: T12, SIX6 (Homo sapiens, UniProt O95475 114-200)
T12 sequence: T1 sequence with I54L

[13] = molecular target: T13, SIX6 (Homo sapiens, UniProt O95475 114-200, T165I)
T13 sequence: T1 sequence with T52I, I54L

[14] = molecular target: HOXC9 (Homo sapiens, UniProt P31274 178-260, R222W)
HOXC9, sequence (P31274 178-260 R222W): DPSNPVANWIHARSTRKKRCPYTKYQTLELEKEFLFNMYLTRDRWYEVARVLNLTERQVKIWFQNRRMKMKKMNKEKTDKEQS

[15] = molecular target: HOXB6 (Homo sapiens, UniProt P17509 132-218, K202E)
HOXB6, sequence (P17509 132-218 K202E): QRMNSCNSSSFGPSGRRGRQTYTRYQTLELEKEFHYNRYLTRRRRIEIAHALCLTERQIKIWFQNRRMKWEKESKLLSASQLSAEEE

Sequence | binding signal [1] | binding signal [2] | binding signal [3] | binding signal [4] | binding signal [5] | binding signal [6] | binding signal [7] | binding signal [8] | binding signal [9] | binding signal [10] | binding signal [11] | binding signal [12] | binding signal [13] | binding signal [14] | binding signal [15]
CCCAGCCG | 9.06 upbm affinity estimate (log intensity, higher = more binding, comparable within an allelic series) | 8.82 upbm affinity estimate (log intensity, higher = more binding, comparable within an allelic series) | 9.12 upbm affinity estimate (log intensity, higher = more binding, comparable within an allelic series) | 8.84 upbm affinity estimate (log intensity, higher = more binding, comparable within an allelic series) | 9.01 upbm affinity estimate (log intensity, higher = more binding, comparable within an allelic series) | 8.87 upbm affinity estimate (log intensity, higher = more binding, comparable within an allelic series) | 8.92 upbm affinity estimate (log intensity, higher = more binding, comparable within an allelic series) | 9.07 upbm affinity estimate (log intensity, higher = more binding, comparable within an allelic series) | 9.24 upbm affinity estimate (log intensity, higher = more binding, comparable within an allelic series) | 9.06 upbm affinity estimate (log intensity, higher = more binding, comparable within an allelic series) | 8.98 upbm affinity estimate (log intensity, higher = more binding, comparable within an allelic series) | 9.03 upbm affinity estimate (log intensity, higher = more binding, comparable within an allelic series) | 9.05 upbm affinity estimate (log intensity, higher = more binding, comparable within an allelic series) | 9.62 upbm affinity estimate (log intensity, higher = more binding, comparable within an allelic series) | 
CGGCTTCC | 9 upbm affinity estimate (log intensity, higher = more binding, comparable within an allelic series) | 8.76 upbm affinity estimate (log intensity, higher = more binding, comparable within an allelic series) | 8.87 upbm affinity estimate (log intensity, higher = more binding, comparable within an allelic series) | 8.79 upbm affinity estimate (log intensity, higher = more binding, comparable within an allelic series) | 8.83 upbm affinity estimate (log intensity, higher = more binding, comparable within an allelic series) | 9 upbm affinity estimate (log intensity, higher = more binding, comparable within an allelic series) | 8.88 upbm affinity estimate (log intensity, higher = more binding, comparable within an allelic series) | 9 upbm affinity estimate (log intensity, higher = more binding, comparable within an allelic series) | 9.03 upbm affinity estimate (log intensity, higher = more binding, comparable within an allelic series) | 8.96 upbm affinity estimate (log intensity, higher = more binding, comparable within an allelic series) | 8.89 upbm affinity estimate (log intensity, higher = more binding, comparable within an allelic series) | 8.96 upbm affinity estimate (log intensity, higher = more binding, comparable within an allelic series) | 8.91 upbm affinity estimate (log intensity, higher = more binding, comparable within an allelic series) |  | 
CTCCGCCC | 8.91 upbm affinity estimate (log intensity, higher = more binding, comparable within an allelic series) | 8.91 upbm affinity estimate (log intensity, higher = more binding, comparable within an allelic series) | 8.92 upbm affinity estimate (log intensity, higher = more binding, comparable within an allelic series) | 8.95 upbm affinity estimate (log intensity, higher = more binding, comparable within an allelic series) | 8.94 upbm affinity estimate (log intensity, higher = more binding, comparable within an allelic series) | 8.89 upbm affinity estimate (log intensity, higher = more binding, comparable within an allelic series) | 8.86 upbm affinity estimate (log intensity, higher = more binding, comparable within an allelic series) | 8.87 upbm affinity estimate (log intensity, higher = more binding, comparable within an allelic series) | 8.89 upbm affinity estimate (log intensity, higher = more binding, comparable within an allelic series) | 8.96 upbm affinity estimate (log intensity, higher = more binding, comparable within an allelic series) | 8.86 upbm affinity estimate (log intensity, higher = more binding, comparable within an allelic series) | 8.89 upbm affinity estimate (log intensity, higher = more binding, comparable within an allelic series) | 8.95 upbm affinity estimate (log intensity, higher = more binding, comparable within an allelic series) |  | 
CTGCGGAC | 8.88 upbm affinity estimate (log intensity, higher = more binding, comparable within an allelic series) | 8.75 upbm affinity estimate (log intensity, higher = more binding, comparable within an allelic series) | 8.87 upbm affinity estimate (log intensity, higher = more binding, comparable within an allelic series) | 8.83 upbm affinity estimate (log intensity, higher = more binding, comparable within an allelic series) | 8.84 upbm affinity estimate (log intensity, higher = more binding, comparable within an allelic series) | 8.84 upbm affinity estimate (log intensity, higher = more binding, comparable within an allelic series) | 8.83 upbm affinity estimate (log intensity, higher = more binding, comparable within an allelic series) | 8.91 upbm affinity estimate (log intensity, higher = more binding, comparable within an allelic series) | 9.05 upbm affinity estimate (log intensity, higher = more binding, comparable within an allelic series) | 8.83 upbm affinity estimate (log intensity, higher = more binding, comparable within an allelic series) | 8.84 upbm affinity estimate (log intensity, higher = more binding, comparable within an allelic series) | 8.84 upbm affinity estimate (log intensity, higher = more binding, comparable within an allelic series) | 8.85 upbm affinity estimate (log intensity, higher = more binding, comparable within an allelic series) |  | 8.87 upbm affinity estimate (log intensity, higher = more binding, comparable within an allelic series)
GCACGCCC | 8.91 upbm affinity estimate (log intensity, higher = more binding, comparable within an allelic series) | 8.8 upbm affinity estimate (log intensity, higher = more binding, comparable within an allelic series) | 8.92 upbm affinity estimate (log intensity, higher = more binding, comparable within an allelic series) | 8.82 upbm affinity estimate (log intensity, higher = more binding, comparable within an allelic series) | 8.88 upbm affinity estimate (log intensity, higher = more binding, comparable within an allelic series) | 8.84 upbm affinity estimate (log intensity, higher = more binding, comparable within an allelic series) | 8.88 upbm affinity estimate (log intensity, higher = more binding, comparable within an allelic series) | 8.97 upbm affinity estimate (log intensity, higher = more binding, comparable within an allelic series) | 8.92 upbm affinity estimate (log intensity, higher = more binding, comparable within an allelic series) | 8.91 upbm affinity estimate (log intensity, higher = more binding, comparable within an allelic series) | 8.87 upbm affinity estimate (log intensity, higher = more binding, comparable within an allelic series) | 8.94 upbm affinity estimate (log intensity, higher = more binding, comparable within an allelic series) | 8.8 upbm affinity estimate (log intensity, higher = more binding, comparable within an allelic series) |  | 
AGCGCAGG | 9.08 upbm affinity estimate (log intensity, higher = more binding, comparable within an allelic series) | 8.96 upbm affinity estimate (log intensity, higher = more binding, comparable within an allelic series) | 9.05 upbm affinity estimate (log intensity, higher = more binding, comparable within an allelic series) | 8.99 upbm affinity estimate (log intensity, higher = more binding, comparable within an allelic series) | 9.06 upbm affinity estimate (log intensity, higher = more binding, comparable within an allelic series) | 9.04 upbm affinity estimate (log intensity, higher = more binding, comparable within an allelic series) | 9.01 upbm affinity estimate (log intensity, higher = more binding, comparable within an allelic series) | 9.15 upbm affinity estimate (log intensity, higher = more binding, comparable within an allelic series) | 9.1 upbm affinity estimate (log intensity, higher = more binding, comparable within an allelic series) | 9.08 upbm affinity estimate (log intensity, higher = more binding, comparable within an allelic series) | 9.04 upbm affinity estimate (log intensity, higher = more binding, comparable within an allelic series) | 9.02 upbm affinity estimate (log intensity, higher = more binding, comparable within an allelic series) | 9.03 upbm affinity estimate (log intensity, higher = more binding, comparable within an allelic series) |  | 
CGGCCTGC | 8.86 upbm affinity estimate (log intensity, higher = more binding, comparable within an allelic series) | 8.66 upbm affinity estimate (log intensity, higher = more binding, comparable within an allelic series) | 8.83 upbm affinity estimate (log intensity, higher = more binding, comparable within an allelic series) | 8.82 upbm affinity estimate (log intensity, higher = more binding, comparable within an allelic series) | 8.8 upbm affinity estimate (log intensity, higher = more binding, comparable within an allelic series) | 8.73 upbm affinity estimate (log intensity, higher = more binding, comparable within an allelic series) | 8.72 upbm affinity estimate (log intensity, higher = more binding, comparable within an allelic series) | 8.88 upbm affinity estimate (log intensity, higher = more binding, comparable within an allelic series) | 8.8 upbm affinity estimate (log intensity, higher = more binding, comparable within an allelic series) | 8.82 upbm affinity estimate (log intensity, higher = more binding, comparable within an allelic series) | 8.8 upbm affinity estimate (log intensity, higher = more binding, comparable within an allelic series) | 8.79 upbm affinity estimate (log intensity, higher = more binding, comparable within an allelic series) | 8.82 upbm affinity estimate (log intensity, higher = more binding, comparable within an allelic series) |  | 
CCCGGGAC | 8.81 upbm affinity estimate (log intensity, higher = more binding, comparable within an allelic series) | 9.03 upbm affinity estimate (log intensity, higher = more binding, comparable within an allelic series) | 8.97 upbm affinity estimate (log intensity, higher = more binding, comparable within an allelic series) | 8.99 upbm affinity estimate (log intensity, higher = more binding, comparable within an allelic series) | 9.01 upbm affinity estimate (log intensity, higher = more binding, comparable within an allelic series) | 9.18 upbm affinity estimate (log intensity, higher = more binding, comparable within an allelic series) | 9.04 upbm affinity estimate (log intensity, higher = more binding, comparable within an allelic series) | 9.17 upbm affinity estimate (log intensity, higher = more binding, comparable within an allelic series) | 9.14 upbm affinity estimate (log intensity, higher = more binding, comparable within an allelic series) | 9.12 upbm affinity estimate (log intensity, higher = more binding, comparable within an allelic series) | 8.96 upbm affinity estimate (log intensity, higher = more binding, comparable within an allelic series) | 9.07 upbm affinity estimate (log intensity, higher = more binding, comparable within an allelic series) | 9.02 upbm affinity estimate (log intensity, higher = more binding, comparable within an allelic series) |  | 
CAGCGCCG | 8.83 upbm affinity estimate (log intensity, higher = more binding, comparable within an allelic series) | 8.75 upbm affinity estimate (log intensity, higher = more binding, comparable within an allelic series) | 8.78 upbm affinity estimate (log intensity, higher = more binding, comparable within an allelic series) | 8.87 upbm affinity estimate (log intensity, higher = more binding, comparable within an allelic series) | 8.78 upbm affinity estimate (log intensity, higher = more binding, comparable within an allelic series) | 8.76 upbm affinity estimate (log intensity, higher = more binding, comparable within an allelic series) | 8.8 upbm affinity estimate (log intensity, higher = more binding, comparable within an allelic series) | 8.83 upbm affinity estimate (log intensity, higher = more binding, comparable within an allelic series) | 8.77 upbm affinity estimate (log intensity, higher = more binding, comparable within an allelic series) | 8.74 upbm affinity estimate (log intensity, higher = more binding, comparable within an allelic series) | 8.79 upbm affinity estimate (log intensity, higher = more binding, comparable within an allelic series) | 8.78 upbm affinity estimate (log intensity, higher = more binding, comparable within an allelic series) | 8.74 upbm affinity estimate (log intensity, higher = more binding, comparable within an allelic series) |  | 
